The results in this text go back to the supplement of paper PMC12350171.

Where a name gives a salt, the structure may show the parent alone. Values without a mark were called inactive.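 Rule for the calls: active = AUC significantly below DMSO controls by Student t-fit with adjusted P under 0.01; inactive = not significantly reduced.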

This assay relates to Haemophilus parainfluenzae. Briefly: growth AUC normalised to DMSO control (fraction of control); higher = less growth inhibition, active = hit call of the paper. The following applies: 20 µM. In a few lines:
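Pathogens passaged twice anaerobically were inoculated at a starting OD578 of 0.01 into pre-reduced mGAM plates with drug at 20 μM and 1% DMSO, sealed with breathable membranes. Haemophilus parainfluenzae medium was supplemented with hemin and NAD. OD578 was read hourly for 24 h, with three biological replicates. Growth-curve AUC was computed by the trapezoidal rule up to the exponential-to-stationary transition and normalised to DMSO controls on the same plate.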
As for `Cc1onc(-c2ccccc2Cl)c1C(=O)N[C@@H]1C(=O)N2[C@@H]1SC(C)(C)[C@@H]2C(=O)O` [Cloxacillin sodium salt], the “growth AUC normalised to DMSO control” value was 0.914.
As to `CCC(=O)OCC(=O)[C@@]1(OC(=O)CC)[C@H](C)C[C@H]2[C@H]3[C@H]([C@@H](O)C[C@@]21C)[C@@]1(C)C=CC(=O)C=C1C[C@H]3Cl` [Alclometasone dipropionate], the “growth AUC normalised to DMSO control” value was 1.02.
Consider `CO[C@H]1C[C@H](O[C@H]2[C@H](C)[C@@H](O[C@@H]3O[C@H](C)C[C@H](N(C)C)[C@H]3OC(C)=O)[C@@H](C)C[C@@]3(CO3)C(=O)[C@H](C)[C@@H](OC(C)=O)[C@@H](C)[C@@H](C)OC(=O)[C@@H]2C)O[C@@H](C)[C@@H]1OC(C)=O` [Troleandomycin], for which the “growth AUC normalised to DMSO control” value was 0.921.
For the molecule `CN(C)/N=N/c1[nH]cnc1C(N)=O` [Dacarbazine], the “growth AUC normalised to DMSO control” value is 0.999.
The value for `CO/N=C(\C(=O)N[C@@H]1C(=O)N2C(C(=O)O)=C(C[N+]3(C)CCCC3)CS[C@H]12)c1csc(N)n1` [Cefepime hydrochloride] was 0.0407 (active); that for `C=CCOc1ccccc1OCC(O)CNC(C)C` (centres undefined) [Oxprenolol hydrochloride] was 0.958.
`Clc1ccc(CSC(Cn2ccnc2)c2ccc(Cl)cc2Cl)cc1` (centres undefined) [Sulconazole nitrate]: the “growth AUC normalised to DMSO control” value was 1.08.
The value for `OCCN1C[C@H](O)[C@@H](O)[C@H](O)[C@H]1CO` [Miglitol] was 0.925; that for `CN1CCC(=C2c3ccccc3Sc3ccccc32)CC1` [Pimethixene maleate] was 0.908.
